Consider 39 sequences from PMC10812921, “Transcriptional Coactivator BOB1 (OBF1, OCA-B) Modulates the Specificity of DNA Recognition by the POU-Domain Factors OCT1 and OCT2 in a Monomeric Configuration”.

The first experiment addresses POU1 (OCT1 POU domain);BOB1 (OBF1, OCA-B) (human;human, UniProt P14859;Q16633 260-458;1-256, |). Nature of the experiment: EMSA-SELEX-seq; with BOB1 (ternary complex band); 20 mM Tris-HCl pH 7.6, 140 mM NaCl, 10% glycerol, 0.5 mM EDTA, 0.05% Triton X-100, 0.1 mg/mL BSA, 0.1 mg/mL poly(dI-dC), 5 mM DTT, room temperature, 20 min; high values mean tight binding. The note with it: protein: recombinant;recombinant; copies: 1;1; dsDNA, one strand shown. In outline:
(§1)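 Tagged POU-domain proteins were produced in E. coli BL21, purified under denaturing conditions and renatured before use. They were mixed at 30 ng with 300 ng of a PCR-amplified double-stranded random 35-nt library, with or without 28 ng coactivator protein, in 20 μL Tris–HCl pH 7.6 binding buffer, incubating 20 min at RT. Complexes cut from native 6% PAGE were eluted and PCR-amplified over four rounds, then sequenced by Illumina, with binding preference taken as the percentage of sequenced 8-mers matching a motif pattern.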
On the technique in general: In EMSA bound probe runs differently from free probe, usually more slowly.
For the sequence AGTGAAAC, the binding signal was 0.0324 % of ANNNNAAN 8-mers.
For the sequence ACACCAAT, the binding signal was 0.0168 % of ANNNNAAN 8-mers.
Take AGCGAAAC: the binding signal is 0.0137 % of ANNNNAAN 8-mers.
With AGGCTAAA, the binding signal is 0.0363 % of ANNNNAAN 8-mers.
With ATGTCAAT, the binding signal is 0.0722 % of ANNNNAAN 8-mers.
AGGAGAAT: the binding signal was 0.0624 % of ANNNNAAN 8-mers.
In the case of AGCAAAAT, the binding signal was 0.107 % of ANNNNAAN 8-mers.
For the sequence ACGACAAC, the binding signal is 0.0133 % of ANNNNAAN 8-mers.
On to ATTCCAAT, for which the binding signal was 0.057 % of ANNNNAAN 8-mers.
On the same count and under the same terms, with ACATCAAT the figure was 0.0367 % of ANNNNAAN 8-mers; with AAGTAAAT, 0.227 % of ANNNNAAN 8-mers.
Same read-out and setting: with AAGCAAAA the figure was 0.204 % of ANNNNAAN 8-mers; with ATATTAAG, 0.0882 % of ANNNNAAN 8-mers; with AACGAAAG, 0.0328 % of ANNNNAAN 8-mers.
With AGTGAAAT, the binding signal is 0.196 % of ANNNNAAN 8-mers.
The same measure, in the same setting: with ATCTGAAC the figure was 0.0258 % of ANNNNAAN 8-mers.
In the case of ATGGCAAC, the binding signal was 0.0297 % of ANNNNAAN 8-mers.
Take ATGCGAAC: the binding signal is 0.0386 % of ANNNNAAN 8-mers.
Take AAATCAAG: the binding signal was 0.132 % of ANNNNAAN 8-mers.
Still for that read-out and setting: the value for AAGATAAA was 0.0585 % of ANNNNAAN 8-mers.
Regarding AATCTAAT, the binding signal was 0.0972 % of ANNNNAAN 8-mers.
On to ACCAGAAC, for which the binding signal is 0.0129 % of ANNNNAAN 8-mers.
As for AGTTTAAT, the binding signal is 0.0882 % of ANNNNAAN 8-mers.
Take AAACTAAT: the binding signal is 0.0808 % of ANNNNAAN 8-mers.
Take ATTCTAAA: the binding signal was 0.0542 % of ANNNNAAN 8-mers.
Still for that read-out and setting: with ATGTGAAC the figure was 0.0367 % of ANNNNAAN 8-mers; with AAGTTAAT, 0.102 % of ANNNNAAN 8-mers.
As to AGCGAAAA, the binding signal was 0.0418 % of ANNNNAAN 8-mers.
On to AAGTCAAA, for which the binding signal was 0.258 % of ANNNNAAN 8-mers.
As for AGACGAAA, the binding signal is 0.0343 % of ANNNNAAN 8-mers.
Consider AGTTCAAG, for which the binding signal was 0.0359 % of ANNNNAAN 8-mers.
The same measure, in the same setting: the value for AAATGAAA was 0.21 % of ANNNNAAN 8-mers; that for AATATAAG was 0.0886 % of ANNNNAAN 8-mers; that for AACCAAAC was 0.0437 % of ANNNNAAN 8-mers.
In the case of ACATAAAG, the binding signal was 0.0663 % of ANNNNAAN 8-mers.
On the same count and under the same terms, the value for AGGCGAAA was 0.0386 % of ANNNNAAN 8-mers.
Take ACCAGAAG: the binding signal was 0.018 % of ANNNNAAN 8-mers.
As for ACAATAAA, the binding signal was 0.0453 % of ANNNNAAN 8-mers.
For ATACTAAT, the binding signal was 0.0745 % of ANNNNAAN 8-mers.

For the next experiment, the target named is T1, POU2 (OCT2 POU domain);BOB1 (OBF1, OCA-B) (human;human, UniProt P09086;Q16633 175-386;1-256, |).
T1 sequence 1: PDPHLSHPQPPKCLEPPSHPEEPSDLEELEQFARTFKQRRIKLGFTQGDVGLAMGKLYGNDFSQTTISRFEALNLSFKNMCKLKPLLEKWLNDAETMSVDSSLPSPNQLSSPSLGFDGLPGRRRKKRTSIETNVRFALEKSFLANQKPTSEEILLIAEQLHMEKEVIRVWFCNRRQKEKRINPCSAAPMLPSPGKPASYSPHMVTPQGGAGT
T1 sequence 2: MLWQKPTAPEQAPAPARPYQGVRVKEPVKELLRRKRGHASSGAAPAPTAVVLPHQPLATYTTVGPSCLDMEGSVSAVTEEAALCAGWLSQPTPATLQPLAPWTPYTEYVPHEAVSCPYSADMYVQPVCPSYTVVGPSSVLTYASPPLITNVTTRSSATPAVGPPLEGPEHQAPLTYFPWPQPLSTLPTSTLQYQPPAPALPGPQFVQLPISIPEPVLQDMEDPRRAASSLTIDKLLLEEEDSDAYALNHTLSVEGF
The experiment is described as above. The note with it: protein: recombinant;recombinant; copies: 1;1; dsDNA, one strand shown. The gist of the method:
as §1
As to AGTGAAAC, the binding signal was 0.0206 % of ANNNNAAN 8-mers.
Consider ACACCAAT, for which the binding signal was 0.019 % of ANNNNAAN 8-mers.
As to AGCGAAAC, the binding signal was 0.0198 % of ANNNNAAN 8-mers.
The same measure, in the same setting: with AGGCTAAA the figure was 0.0454 % of ANNNNAAN 8-mers.
For ATGTCAAT, the binding signal is 0.0743 % of ANNNNAAN 8-mers.
Consider AGGAGAAT, for which the binding signal is 0.0702 % of ANNNNAAN 8-mers.
In the case of AGCAAAAT, the binding signal is 0.0759 % of ANNNNAAN 8-mers.
Take ACGACAAC: the binding signal is 0.0149 % of ANNNNAAN 8-mers.
Turning to ATTCCAAT, the binding signal was 0.0751 % of ANNNNAAN 8-mers.
For ACATCAAT, the binding signal is 0.0338 % of ANNNNAAN 8-mers.
Take AAGTAAAT: the binding signal was 0.147 % of ANNNNAAN 8-mers.
Consider AAGCAAAA, for which the binding signal is 0.106 % of ANNNNAAN 8-mers.
Consider ATATTAAG, for which the binding signal was 0.117 % of ANNNNAAN 8-mers.
Same read-out and setting: the value for AACGAAAG was 0.0264 % of ANNNNAAN 8-mers; that for AGTGAAAT was 0.121 % of ANNNNAAN 8-mers; that for ATCTGAAC was 0.0429 % of ANNNNAAN 8-mers.
On the same count and under the same terms, the value for ATGGCAAC was 0.0264 % of ANNNNAAN 8-mers.
Take ATGCGAAC: the binding signal was 0.0347 % of ANNNNAAN 8-mers.
With AAATCAAG, the binding signal is 0.128 % of ANNNNAAN 8-mers.
For AAGATAAA, the binding signal is 0.0405 % of ANNNNAAN 8-mers.
With AATCTAAT, the binding signal was 0.0949 % of ANNNNAAN 8-mers.
As for ACCAGAAC, the binding signal is 0.0223 % of ANNNNAAN 8-mers.
Regarding AGTTTAAT, the binding signal is 0.111 % of ANNNNAAN 8-mers.
Take AAACTAAT: the binding signal is 0.0925 % of ANNNNAAN 8-mers.
On to ATTCTAAA, for which the binding signal is 0.0726 % of ANNNNAAN 8-mers.
In the case of ATGTGAAC, the binding signal was 0.0388 % of ANNNNAAN 8-mers.
Still for that read-out and setting: with AAGTTAAT the figure was 0.102 % of ANNNNAAN 8-mers; with AGCGAAAA, 0.033 % of ANNNNAAN 8-mers; with AAGTCAAA, 0.165 % of ANNNNAAN 8-mers.
The same measure, in the same setting: with AGACGAAA the figure was 0.0264 % of ANNNNAAN 8-mers.
As to AGTTCAAG, the binding signal was 0.0314 % of ANNNNAAN 8-mers.
Regarding AAATGAAA, the binding signal was 0.147 % of ANNNNAAN 8-mers.
For the sequence AATATAAG, the binding signal is 0.0966 % of ANNNNAAN 8-mers.
For the sequence AACCAAAC, the binding signal is 0.0239 % of ANNNNAAN 8-mers.
On to ACATAAAG, for which the binding signal was 0.0759 % of ANNNNAAN 8-mers.
With AGGCGAAA, the binding signal was 0.0363 % of ANNNNAAN 8-mers.
On the same count and under the same terms, the value for ACCAGAAG was 0.0215 % of ANNNNAAN 8-mers.
Take ACAATAAA: the binding signal was 0.0396 % of ANNNNAAN 8-mers.
For the sequence ATACTAAT, the binding signal is 0.11 % of ANNNNAAN 8-mers.
